Calls of active or inactive are those of the source.
How the values were obtained:
[1] = E. coli DRC41 culture turbidity changes, primary screen, E. coli filamentation inducer project, strain DRC41, OD650, 48 h (AID 1152);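 further: E. coli MC1000 strain DRC41 lacking acrAB efflux pump and sulA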; details: E. coli DRC41 (acrAB sulA), higher = more signal, called active from +8 up or from −8 down
[2] = small-molecule binders of probe aLefty1, primary screen, biochemical, small-molecule microarray, 635/667 nm fluorescence (AID 1153); details: higher = more signal;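 further: score merges spot fluorescence with signal-to-noise ratio from the scanned slide images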
[3] = PSAC antagonists in infected red cells, primary screen, cell-based, P. falciparum Indochina, OD700, 1 h (AID 1154); details: P. falciparum Indochina infected RBC osmotic lysis, higher = more signal, called active from +8 up or from −8 down
[4] = PSAC antagonists in infected red cells, primary screen, cell-based, P. falciparum Indochina, OD700, 2 h (AID 1155);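 further: lysis reports solute entry through the parasite surface anion channel PSAC; channel blockers reduce lysis of infected cells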; details: P. falciparum Indochina infected erythrocytes, osmotic lysis OD700; higher = more signal, called active from +8 up or from −8 down
[5] = osmotic lysis modulators in infected erythrocytes, primary screen, PSAC antagonist project, cell-based, P. falciparum Indochina, OD700, 3 h (AID 1156); details: higher = more signal, called active from +8 up or from −8 down
[6] = PSAC antagonists in infected red cells, primary screen, cell-based, P. falciparum Indochina, OD700, 18 h (AID 1157); details: P. falciparum Indochina infected erythrocytes, osmotic lysis OD700, 18 h; higher = more signal, called active from +8 up or from −8 down
[7] = modulators of S6 phosphorylation in cells, primary screen, cell-based, A549, cytoblot, luminescence, serum-stimulated (AID 1158); details: A549 phospho-S6 cytoblot, 5 h, higher = more signal;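 further: serum-stimulated A549 lung adenocarcinoma cells; signal is phosphorylated S6 detected by cytoblot immunostaining with HRP secondary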
[8] = target: NADPH oxidase 2 (Homo sapiens) (UniProt P04839); assay: NOX2-dependent H2O2 signal modulators, primary screen, NOX inhibitor project, cell-based, HEK293-NOX2, PMA-stimulated, Amplex Red fluorescence (AID 1159); details: 45 min, higher = more signal, called active from +8 up or from −8 down; further: test concentration not given here
[9] = target: NADPH oxidase 4 (Homo sapiens) (UniProt Q9NPH5); assay: NOX4-dependent H2O2 signal modulators, primary screen, NOX inhibitor project, cell-based, HEK293-NOX4, tetracycline-induced, Amplex Red fluorescence (AID 1160); details: 45 min, higher = more signal, called active from +8 up or from −8 down
[10] = target: NADPH oxidase 5 (Homo sapiens) (UniProt Q96PH1); assay: NOX5-dependent H2O2 signal modulators, primary screen, NOX inhibitor project, cell-based, HEK293-NOX5, Amplex Red fluorescence (AID 1161); details: HEK293-NOX5, ionomycin, 45 min, higher = more signal
Chain of NADPH oxidase 5 (Homo sapiens) (Q96PH1 whole entry, looked up): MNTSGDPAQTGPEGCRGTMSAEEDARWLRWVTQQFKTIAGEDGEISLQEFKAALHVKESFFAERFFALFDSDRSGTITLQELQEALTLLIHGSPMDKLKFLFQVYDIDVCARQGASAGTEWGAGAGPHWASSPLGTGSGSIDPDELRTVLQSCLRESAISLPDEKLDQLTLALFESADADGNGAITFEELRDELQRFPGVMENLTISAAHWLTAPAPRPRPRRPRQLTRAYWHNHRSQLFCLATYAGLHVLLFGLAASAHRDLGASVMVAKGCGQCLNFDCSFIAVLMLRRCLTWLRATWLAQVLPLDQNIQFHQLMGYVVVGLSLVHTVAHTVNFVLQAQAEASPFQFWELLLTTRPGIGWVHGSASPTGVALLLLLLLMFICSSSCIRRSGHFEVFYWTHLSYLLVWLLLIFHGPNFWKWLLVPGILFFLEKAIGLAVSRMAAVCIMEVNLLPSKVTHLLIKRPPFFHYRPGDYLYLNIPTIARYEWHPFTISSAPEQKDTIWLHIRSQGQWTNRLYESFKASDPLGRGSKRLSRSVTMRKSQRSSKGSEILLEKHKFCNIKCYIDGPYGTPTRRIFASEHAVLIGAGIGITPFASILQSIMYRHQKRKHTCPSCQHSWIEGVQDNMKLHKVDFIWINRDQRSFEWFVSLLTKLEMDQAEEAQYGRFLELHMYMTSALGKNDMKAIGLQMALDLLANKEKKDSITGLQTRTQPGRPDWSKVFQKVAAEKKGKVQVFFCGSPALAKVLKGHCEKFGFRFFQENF

Chain of NADPH oxidase 4 (Homo sapiens) (Q9NPH5 whole entry, looked up): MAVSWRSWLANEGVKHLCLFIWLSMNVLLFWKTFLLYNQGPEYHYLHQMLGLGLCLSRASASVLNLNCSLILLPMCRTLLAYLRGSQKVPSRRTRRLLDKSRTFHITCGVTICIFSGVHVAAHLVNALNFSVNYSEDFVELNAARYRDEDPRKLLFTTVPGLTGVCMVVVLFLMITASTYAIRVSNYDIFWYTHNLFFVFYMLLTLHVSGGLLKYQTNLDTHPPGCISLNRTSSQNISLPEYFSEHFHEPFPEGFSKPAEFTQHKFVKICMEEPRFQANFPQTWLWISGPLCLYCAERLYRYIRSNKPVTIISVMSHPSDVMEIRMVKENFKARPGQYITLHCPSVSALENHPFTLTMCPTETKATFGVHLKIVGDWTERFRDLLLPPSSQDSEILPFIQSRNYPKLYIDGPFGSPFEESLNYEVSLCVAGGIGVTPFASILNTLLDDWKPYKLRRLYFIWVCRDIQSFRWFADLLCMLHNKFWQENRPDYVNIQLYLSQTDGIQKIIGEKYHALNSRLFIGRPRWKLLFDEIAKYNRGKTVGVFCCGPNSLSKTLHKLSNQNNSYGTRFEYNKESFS
Chain of NADPH oxidase 2 (Homo sapiens) (P04839 whole entry, looked up): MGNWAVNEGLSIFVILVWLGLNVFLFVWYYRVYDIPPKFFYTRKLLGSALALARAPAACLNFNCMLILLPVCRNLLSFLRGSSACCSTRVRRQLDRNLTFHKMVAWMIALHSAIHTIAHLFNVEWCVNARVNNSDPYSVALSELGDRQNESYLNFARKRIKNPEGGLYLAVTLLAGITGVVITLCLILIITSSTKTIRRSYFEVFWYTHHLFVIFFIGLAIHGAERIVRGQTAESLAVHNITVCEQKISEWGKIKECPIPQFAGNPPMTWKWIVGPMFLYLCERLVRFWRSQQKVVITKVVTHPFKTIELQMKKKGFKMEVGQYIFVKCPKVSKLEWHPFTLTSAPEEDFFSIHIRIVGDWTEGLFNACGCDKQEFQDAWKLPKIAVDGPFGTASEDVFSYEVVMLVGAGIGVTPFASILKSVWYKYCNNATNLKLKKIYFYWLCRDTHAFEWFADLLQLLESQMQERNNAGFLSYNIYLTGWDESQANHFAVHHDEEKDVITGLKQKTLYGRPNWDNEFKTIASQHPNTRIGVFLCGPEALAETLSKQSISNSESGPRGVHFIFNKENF

| Structure (SMILES) | z-score [1] | composite z-score [2] | z-score [3] | z-score [4] | z-score [5] | z-score [6] | z-score [7] | z-score [8] | z-score [9] | z-score [10] |
| --- | --- | --- | --- | --- | --- | --- | --- | --- | --- | --- |
| CC1CC/C=C\[C@H]2OC34C=CCN(c5ccc(Cl)cc5)C(=O)[C@H]3N(C(CO)C(C)C)C(=O)[C@]4(C)C2C(=O)O1 (stereo not given in full) | -0.397 (inactive) | 0.188 | 2.3 (inactive) | 0.798 (inactive) | 0.647 (inactive) | 0.647 (inactive) | -0.631 | 1.86 (inactive) | -0.264 (inactive) | 2.39 |
| C[C@H]1NC(=O)C([C@@H](C)OCc2ccccc2)NC(=O)[C@@]23C(=O)N[C@@H](Cc4ccccc4)C2[C@H](C)[C@@]2(C)O[C@H]2C3/C=C/CC/C=C/CNC1=O (stereo not given in full) | 1.85 (inactive) | -0.0094 | 1.79 (inactive) | 0.76 (inactive) | 0.89 (inactive) | 0.107 (inactive) | 0.888 | 1.24 (inactive) | -0.179 (inactive) | 0.815 |
| COC(=O)[C@@]1(Cc2ccccc2)[C@H]2c3cc(C(=O)N4CCCC4)n(Cc4ccc(OC(F)(F)F)cc4)c3C[C@H]2CN1C(=O)c1ccccc1 | -2.11 (inactive) | 0.592 | 3.6 (inactive) | 1.2 (inactive) | 1.01 (inactive) | 1.35 (inactive) | -0.366 | 0.828 (inactive) | 1.34 (inactive) | 0.914 |
| C=CC[C@@]1(C(=O)NCCN2CCOCC2)N=C(c2ccc(OCCCO)cc2)O[C@@H]1c1ccccc1 | -0.302 (inactive) | 0.562 | 18.7 (active) | 3.03 (inactive) | 1.55 (inactive) | 0.863 (inactive) | -0.501 | 0.48 (inactive) | 0.62 (inactive) | -0.092 |
| CC(C)N1CC=CC23O[C@@H]4C=CCOC(=O)[C@@H]4[C@H]2C(=O)N(CCCCCCO)[C@@H]3C1=O (stereo not given in full) | 0.864 (inactive) | -0.184 | 0.855 (inactive) | 0.619 (inactive) | 0.343 (inactive) | 0.65 (inactive) | -0.0596 | 0.936 (inactive) | -0.482 (inactive) | 1.26 |
| C=C(/C(=C/C[C@@H](OC(=O)c1ccncc1)c1cccc(OCCO)c1)c1cc(C(=O)OC)ccc1OC)C(C)C | 0.987 (inactive) | 0.649 | 15 (active) | 3.01 (inactive) | 2.43 (inactive) | 1.04 (inactive) | 0.421 | 2.05 (inactive) | 1.09 (inactive) | -0.951 |
| C=CC[C@]1(C(=O)N(C)C)N=C(c2ccc(OCCCO)cc2)O[C@H]1c1ccccc1 | 1.17 (inactive) | 0.325 | 28.3 (active) | 17.7 (active) | 3.55 (inactive) | 1.46 (inactive) | 1.41 | -2.39 (inactive) | -0.252 (inactive) | -4.75 |
| COC(=O)c1ccc(OC)c(/C=C\CC(CCc2ccccc2)OC(=O)c2ccncc2)c1 (stereo not given) | -0.295 (inactive) | -0.251 | 17.9 (active) | 3.19 (inactive) | 0.533 (inactive) | 0.672 (inactive) | -0.224 | -0.392 (inactive) | 0.67 (inactive) | -0.11 |
| COCCOC(=O)N1C(=O)[C@@]2(c3cc(C#Cc4ccc(OC)cc4)ccc31)[C@H](C(=O)N1CCc3cc(OC)c(OC)cc3C1)[C@H]1C(=O)O[C@H](c3ccccc3)[C@H](c3ccccc3)N1[C@@H]2c1ccc(O)cc1 | 0.515 (inactive) | 1.05 | 1.74 (inactive) | 0.402 (inactive) | 0.295 (inactive) | 0.285 (inactive) | 0.269 | 0.987 (inactive) | -1.37 (inactive) | 0.321 |
| O=C1N(CCS(=O)(=O)c2ccccc2)c2ccccc2[C@H]2OC(c3ccc(OCCCO)cc3)=N[C@@]12CCS(=O)(=O)c1ccccc1 | 0.401 (inactive) | 0.582 | 28.2 (active) | 26.3 (active) | 3.35 (inactive) | 4.36 (inactive) | -0.357 | 1.76 (inactive) | 0.492 (inactive) | 1.46 |
| CC(C)CNC(=O)[C@@]1(c2ccc([N+](=O)[O-])cc2)CC(=O)N(C(C)C)[C@@H]1c1ccc(CO)cc1 | 1.27 (inactive) | -0.0547 | 0.224 (inactive) | -0.227 (inactive) | -1.64 (inactive) | -0.533 (inactive) | 0.557 | -0.145 (inactive) | -0.423 (inactive) | -1.44 |
| CC(C)C[C@@H]1NC(=O)[C@@H]2C[C@H](C(=O)NCCCC[N+](C)(C)C)[C@H](c3cccc(OCCO)c3)N2C1=O | -0.44 (inactive) | 0.115 | 3.73 (inactive) | 1.16 (inactive) | -0.369 (inactive) | 0.645 (inactive) | -0.102 | -1.2 (inactive) | -0.152 (inactive) | -0.372 |
| O=C(O)[C@]1(CCS(=O)(=O)c2ccccc2)N=C(c2ccc(OCCCO)cc2)O[C@@H]1c1ccccc1 | 0.139 (inactive) | 0.528 | 11.3 (active) | 1.11 (inactive) | 0.327 (inactive) | -0.169 (inactive) | -0.515 | -0.298 (inactive) | 0.578 (inactive) | 1.1 |
| O=[N+]([O-])c1ccc(C[n+]2ccc(-c3ccc(CO)cc3)cc2)o1 | -1.32 (inactive) | -0.0764 | 1.34 (inactive) | 0.199 (inactive) | 0.495 (inactive) | -0.139 (inactive) | -0.103 | 0.0654 (inactive) | -0.765 (inactive) | -3.73 |
| CN(C)C(=O)[C@]1(Cc2ccccc2N=[N+]=[N-])N=C(c2ccc(OCCCO)cc2)O[C@@H]1c1ccccc1CN=[N+]=[N-] | 0.367 (inactive) | 0.81 | 29.4 (active) | 20 (active) | 3.02 (inactive) | 2.16 (inactive) | 0.915 | -2.57 (inactive) | -0.305 (inactive) | -1.93 |
| CN1C(=O)C2C=CC(C(O)c3ccc(F)cc3)N(N3CCCCC3)C2C1=O (stereo not given) | -1.37 (inactive) | 0.604 | 1.02 (inactive) | 1.14 (inactive) | 0.772 (inactive) | 1.2 (inactive) | -1.08 | 0.0457 (inactive) | -0.751 (inactive) | -1.35 |
| O=C1C2C=CC(C(O)c3ccccn3)N(Nc3ccccc3)C2C(=O)N1c1ccccc1 (stereo not given) | -0.803 (inactive) | 0.0437 | 1.67 (inactive) | 1.27 (inactive) | -0.167 (inactive) | 0.974 (inactive) | -0.721 | -1.21 (inactive) | -3.92 (inactive) | -2.84 |

From PubChem BioAssay
